From PubChem BioAssay (NCI)
Where “and” joins values, the source holds several entries; their conditions need not be identical. Equal values may be shown once. About 83,000 compounds went through this panel and 20% of them were active in at least one assay; those are over-represented in the sample as a whole.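 Cells were grown in 96-well plates and exposed to the test compound at a single concentration for 48 hours; results are reported as percent growth, with values below 10 considered active.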 Calls of active or inactive are those of the source.

Experiments:
Assay in all cases: NCI-60 one-dose screen, 48 h (100 = growth as untreated, 0 = no growth, -100 = all killed)
SR leukemia = conditions: 10 µM unless noted
RPMI-8226 leukemia = conditions: 10 µM unless noted
OVCAR-8 ovarian = conditions: 10 µM unless noted
OVCAR-5 ovarian = conditions: 10 µM unless noted
OVCAR-4 ovarian = conditions: 10 µM unless noted
SK-OV-3 ovarian = conditions: 10 µM unless noted
IGROV1 ovarian = conditions: 10 µM unless noted
OVCAR-3 ovarian = conditions: 10 µM unless noted
HS 578T breast = conditions: 10 µM unless noted
T-47D breast = conditions: 10 µM unless noted
BT-549 breast = conditions: 10 µM unless noted
MDA-MB-435 melanoma = conditions: 10 µM unless noted
SW-620 colon = conditions: 10 µM unless noted
MCF7 breast = test system: MCF7 breast
HCT-116 colon = conditions: 10 µM unless noted
HCC-2998 colon = conditions: 10 µM unless noted
KM12 colon = conditions: 10 µM unless noted
NCI/ADR-RES ovarian = conditions: 10 µM unless noted

Measured: growth

O=S(=O)(Nc1ccc(F)cc1)c1ccc(-c2cnc(C3CC3)o2)cc1
inactive: SR leukemia 11.6% | RPMI-8226 leukemia 17.2% | OVCAR-8 ovarian 30.4% | OVCAR-5 ovarian 59.1% | OVCAR-4 ovarian 69.9% | SK-OV-3 ovarian 39.7% | IGROV1 ovarian 37.9% | OVCAR-3 ovarian 10.2% | HS 578T breast 14.1% | T-47D breast 32.6% | BT-549 breast 52.8% | SW-620 colon 20.6% | MCF7 breast; 10 µM unless noted 16.3% | HCT-116 colon 18.8% | HCC-2998 colon 56.4% | KM12 colon 21.2%
active: MDA-MB-435 melanoma -10.3%

O=c1c(/C=C/c2ccco2)nnc2sc(Nc3ccc(Cl)cc3)nn12
inactive: SR leukemia 96% | RPMI-8226 leukemia 101% | OVCAR-8 ovarian 101% | OVCAR-5 ovarian 97.1% | OVCAR-4 ovarian 90.7% | SK-OV-3 ovarian 86.4% | IGROV1 ovarian 68.8% | OVCAR-3 ovarian 106% | HS 578T breast 91% | T-47D breast 88.2% | BT-549 breast 99.9% | MDA-MB-435 melanoma 100% | SW-620 colon 103% | MCF7 breast; 10 µM unless noted 82.5% | HCT-116 colon 99% | HCC-2998 colon 96.3% | KM12 colon 103%

Fc1ccccc1-c1cnn2cc(-c3ccccc3)cnc12
inactive: SR leukemia 81.8% | RPMI-8226 leukemia 98% | OVCAR-8 ovarian 94.1% | OVCAR-5 ovarian 109% | OVCAR-4 ovarian 98.5% | SK-OV-3 ovarian 98% | IGROV1 ovarian 88% | OVCAR-3 ovarian 109% | HS 578T breast 93% | T-47D breast 98.1% | BT-549 breast 98.7% | MDA-MB-435 melanoma 75.6% | SW-620 colon 92.2% | MCF7 breast; 10 µM unless noted 68.1% | HCT-116 colon 91.3% | HCC-2998 colon 92.8% | KM12 colon 59.3%

COc1ccc(C2=C(CN)C(O)NC(=NCC(=O)c3ccc4ccccc4c3)N2)cc1 (stereo unspecified)
inactive: SR leukemia 99.4% | RPMI-8226 leukemia 119% | OVCAR-8 ovarian 98.8% | OVCAR-5 ovarian 99.8% | OVCAR-4 ovarian 107% | SK-OV-3 ovarian 89.4% | OVCAR-3 ovarian 99.9% | HS 578T breast 116% | NCI/ADR-RES ovarian 103% | T-47D breast 101% | BT-549 breast 99% | MDA-MB-435 melanoma 103% | SW-620 colon 112% | MCF7 breast; 10 µM unless noted 96.2% | HCT-116 colon 92.7% | HCC-2998 colon 107% | KM12 colon 97.2%

CC[C@]12CN3CCc4c([nH]c5ccccc45)[C@@](C(=O)OC)(c4cc5c(cc4OC)N(C)[C@H]4[C@@](O)(C(=O)OC)[C@H](OC(C)=O)[C@]6(CC)C=CCN7CC[C@]54[C@@H]76)CC(C3)[C@H]1O2 (stereo partly specified)
inactive: SR leukemia 14.4% | RPMI-8226 leukemia 20.5% | OVCAR-5 ovarian 49% | OVCAR-4 ovarian 28% | SK-OV-3 ovarian 22.1% | NCI/ADR-RES ovarian 82% | T-47D breast 54.8% | SW-620 colon 17.1% | MCF7 breast; 10 µM 15.7%
35.1% (inactive) and -19% (active): MCF7 breast; 100 µM
active: OVCAR-8 ovarian 7.27% | OVCAR-3 ovarian -60.4% | HS 578T breast -25.1% | BT-549 breast -26% | MDA-MB-435 melanoma -43.8% | HCT-116 colon 0.479% | HCC-2998 colon -14.6% | KM12 colon -17.6%

COc1ccc(N2CCN(S(=O)(=O)c3oc(-c4ccccc4)nc3C#N)CC2)cc1
active: SR leukemia 6.1% | SW-620 colon 7.02%
inactive: RPMI-8226 leukemia 41.4% | OVCAR-8 ovarian 60.2% | OVCAR-5 ovarian 95.2% | OVCAR-4 ovarian 86.7% | SK-OV-3 ovarian 113% | IGROV1 ovarian 54.6% | OVCAR-3 ovarian 73.3% | HS 578T breast 104% | T-47D breast 73.1% | BT-549 breast 77.5% | MDA-MB-435 melanoma 65.2% | MCF7 breast; 10 µM unless noted 31.2% | HCT-116 colon 15.4% | HCC-2998 colon 100% | KM12 colon 104%

CC/C(=C(/c1ccc(Cl)cc1)c1ccc(OCCN2CCOCC2)cc1)c1ccccc1
inactive: SR leukemia 85.1% | RPMI-8226 leukemia 80.3% | OVCAR-8 ovarian 91.6% | OVCAR-5 ovarian 100% | OVCAR-4 ovarian 100% | SK-OV-3 ovarian 116% | IGROV1 ovarian 108% | OVCAR-3 ovarian 96% | HS 578T breast 99.2% | T-47D breast 71.7% | BT-549 breast 117% | MDA-MB-435 melanoma 94.8% | SW-620 colon 83.7% | MCF7 breast; 10 µM unless noted 86.2% | HCT-116 colon 77.6% | HCC-2998 colon 99.8% | KM12 colon 96.6%

COc1ccc(Nc2nn3c(SCC(=O)c4ccc(C)cc4)nnc3s2)cc1
inactive: SR leukemia 68.9% | RPMI-8226 leukemia 98% | OVCAR-8 ovarian 94.8% | OVCAR-5 ovarian 99.3% | OVCAR-4 ovarian 108% | SK-OV-3 ovarian 79.2% | OVCAR-3 ovarian 110% | HS 578T breast 92.2% | NCI/ADR-RES ovarian 104% | T-47D breast 73.2% | BT-549 breast 92.2% | MDA-MB-435 melanoma 105% | SW-620 colon 98.1% | MCF7 breast; 10 µM unless noted 91.8% | HCT-116 colon 106% | HCC-2998 colon 111% | KM12 colon 97.3%

C=C(c1ccc(C(=O)O)cc1)c1cc2c(cc1C)C(C)(C)CCC2(C)C
2.66% (active) and 61% (inactive): RPMI-8226 leukemia
inactive: SR leukemia 46.1% and 84.9% | OVCAR-8 ovarian 77% and 80.6% | OVCAR-5 ovarian 91% and 79.7% | OVCAR-4 ovarian 95.4% and 86.9% | SK-OV-3 ovarian 88.7% and 77.8% | IGROV1 ovarian 98.9% and 79.8% | OVCAR-3 ovarian 88.8% and 82.6% | HS 578T breast 126% and 68.1% | T-47D breast 93.8% and 75.7% | BT-549 breast 55.4% | MDA-MB-435 melanoma 95.9% and 84% | SW-620 colon 113% and 97.6% | MCF7 breast; 10 µM unless noted 75.9% and 63.6% | HCT-116 colon 71.3% and 50% | HCC-2998 colon 78.6% and 76.1% | KM12 colon 59.2% and 36.3%

C=C(C)[C@@H]1CC[C@]2(C)[C@H](CC(=O)N[C@H]3[C@@H]4C[C@](C)(C(=O)OC)CC[C@]4(C)CC[C@]32C)[C@@]1(C)CCC#N
inactive: SR leukemia 41.8% | RPMI-8226 leukemia 48.3% | OVCAR-8 ovarian 78.7% | OVCAR-5 ovarian 91.6% | OVCAR-4 ovarian 76.7% | SK-OV-3 ovarian 97.4% | IGROV1 ovarian 95.2% | OVCAR-3 ovarian 79.7% | HS 578T breast 93.4% | T-47D breast 63.6% | BT-549 breast 72.1% | MDA-MB-435 melanoma 87.8% | SW-620 colon 93% | MCF7 breast; 10 µM unless noted 73.8% | HCT-116 colon 72.2% | HCC-2998 colon 100% | KM12 colon 79.6%

Nc1nc(N)c2c(n1)NC(c1ccc(Cl)cc1)CC(c1cccc(Nc3ccncc3)c1)=N2 (stereo unspecified)
inactive: RPMI-8226 leukemia 55.9% | OVCAR-8 ovarian 39% | OVCAR-5 ovarian 90.4% | OVCAR-4 ovarian 73.8% | SK-OV-3 ovarian 84.2% | OVCAR-3 ovarian 82.3% | HS 578T breast 77.9% | NCI/ADR-RES ovarian 100% | T-47D breast 77.6% | BT-549 breast 110% | MDA-MB-435 melanoma 42.7% | SW-620 colon 30% | MCF7 breast; 10 µM unless noted 49.4% | HCT-116 colon 21.9% | HCC-2998 colon 72.1% | KM12 colon 63.7%
active: SR leukemia 8.66%

Nc1ncc(-c2ccc3ncnc(N4CCc5ccc(Cl)cc54)c3c2)cc1C(F)(F)F
inactive: OVCAR-8 ovarian 25.2% | OVCAR-5 ovarian 12.2% | OVCAR-3 ovarian 10.8% | T-47D breast 12% | MDA-MB-435 melanoma 13.7% | SW-620 colon 34.8% | HCT-116 colon 23.3% | HCC-2998 colon 22.3% | KM12 colon 13.4%
active: SR leukemia -5.75% | RPMI-8226 leukemia -3.24% | OVCAR-4 ovarian 8.43% | SK-OV-3 ovarian 6.83% | IGROV1 ovarian -53.3% | HS 578T breast -14.3% | BT-549 breast -2.6% | MCF7 breast; 10 µM unless noted 7.34%

C=CCNC(=O)Cc1c(-c2ccc(OC)cc2)oc2c(OC)c3c(c(OC)c12)OCO3
inactive: SR leukemia 97.4% | RPMI-8226 leukemia 97.5% | OVCAR-8 ovarian 95.9% | OVCAR-5 ovarian 101% | OVCAR-4 ovarian 102% | SK-OV-3 ovarian 110% | IGROV1 ovarian 82.3% | OVCAR-3 ovarian 118% | HS 578T breast 103% | T-47D breast 101% | BT-549 breast 100% | MDA-MB-435 melanoma 103% | SW-620 colon 103% | MCF7 breast; 10 µM unless noted 83.9% | HCT-116 colon 92.8% | HCC-2998 colon 116% | KM12 colon 96.2%

Cc1nc2sc(C(=O)Nc3cccc4ccccc34)c(N)c2cc1C(=O)/C=C/c1ccccc1
active: RPMI-8226 leukemia -27% | OVCAR-8 ovarian -13.9% | OVCAR-3 ovarian -67.8% | NCI/ADR-RES ovarian -11.3% | BT-549 breast -31.1% | MDA-MB-435 melanoma 1.56% | SW-620 colon -8.3% | MCF7 breast; 10 µM unless noted 4.27% | HCT-116 colon -52.8% | HCC-2998 colon -85.4% | KM12 colon -43.7%
inactive: SR leukemia 13.2% | OVCAR-5 ovarian 13.6% | OVCAR-4 ovarian 34.6% | SK-OV-3 ovarian 27.1% | HS 578T breast 16.1% | T-47D breast 14.5%

Clc1ccc(/C=N\N2CCCCCC2)cc1
inactive: SR leukemia 93.8% and 79.5% | RPMI-8226 leukemia 107% | OVCAR-8 ovarian 116% and 98.7% | OVCAR-5 ovarian 87.8% and 95% | OVCAR-4 ovarian 91.9% | SK-OV-3 ovarian 110% and 109% | IGROV1 ovarian 103% | OVCAR-3 ovarian 101% and 116% | HS 578T breast 109% and 139% | T-47D breast 108% and 97.4% | BT-549 breast 105% and 90.4% | MDA-MB-435 melanoma 86.8% and 96.3% | SW-620 colon 101% and 110% | MCF7 breast; 10 µM unless noted 98.8% and 96.2% | HCT-116 colon 103% and 104% | HCC-2998 colon 97.4% | KM12 colon 107%
